Measured values reported in PubChem BioAssay (NCI).
Compounds without any hit were thinned out: in the full panel of roughly 79,000, 15% have a hit. No stated cut-off is given here; in the data, active means growth inhibition above about 70%; inactive means the rest.

Key:
[1] = NCI Yeast Anticancer Drug Screen. Data for the rad50 strain (AID 155);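 further: 0% = growth of vehicle-only cultures of the same strain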; settings: S. cerevisiae rad50 strain growth inhibition; at 50.0 µM; active compounds read high
Outline: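 DNA repair mutant yeast, compound exposure, growth read-out; inhibition is taken relative to vehicle.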

[2] = NCI Yeast Anticancer Drug Screen. Data for the mec2-1 strain (AID 157); settings: S. cerevisiae mec2-1 strain, at 50.0 µM, active compounds read high
Outline: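 Vehicle-treated cultures served as reference for growth inhibition of compound-exposed mec2-1 yeast.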

[3] = NCI Yeast Anticancer Drug Screen. Data for the sgs1 mgt1 strain (AID 161);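 further: 0% = growth of cultures given vehicle only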; settings: S. cerevisiae sgs1 mgt1 strain, at 50.0 µM, active compounds read high
Outline: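 Mutant yeast exposed to compound; growth scored against vehicle-only wells.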

[4] = NCI Yeast Anticancer Drug Screen. Data for the cln2 rad14 strain (AID 165);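 further: 0% = growth equal to vehicle treated cultures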; settings: S. cerevisiae cln2 rad14 strain, at 50.0 µM, active compounds read high
Outline: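 Each compound was tested on cln2 rad14 yeast. Inhibition of growth was calculated against vehicle-exposed controls.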

[5] = NCI Yeast Anticancer Drug Screen. Data for the bub3 strain (AID 167); settings: S. cerevisiae bub3 mutant strain, at 50.0 µM, active compounds read high
Outline: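 In this screen, a yeast mutant lacking normal mitotic checkpoint function is challenged with compound. Relative growth versus vehicle gives the inhibition value.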

[6] = NCI Yeast Anticancer Drug Screen. Data for the mlh1 rad18 strain (AID 175); settings: S. cerevisiae mlh1 rad18 strain growth inhibition; at 50.0 µM; active compounds read high
Outline: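 Vehicle-treated cultures served as the reference for growth inhibition in a yeast strain carrying DNA damage repair alterations exposed to each compound.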

Measured: growth inhibition

CC(=O)Nc1ccc(/C=N/NC(N)=O)cc1
inactive: [1] 16.4% | [2] 11.6% | [3] 19.8% | [4] 8.55% | [5] -0.7% | [6] 9.35%

Nc1nc(N)c2c(n1)CCC(CNc1ccc(C(=O)NC(CCC(=O)O)C(=O)O)cc1)C2 (configuration not stated)
inactive: [1] 23.6% | [2] 30.6% | [3] 38.3% | [4] 40.2% | [5] -3.8% | [6] 29.7%

COC(=O)C1=NNC(c2ccc(C)cc2)C1 (configuration not stated)
inactive: [1] 1.75% | [2] -2.25% | [3] -0.95% | [4] -0.3% | [5] -16% | [6] 2.85%

CC(C)CC1CC(=O)C(=O)C(CC(C)C)C1 (configuration not stated)
inactive: [1] 8.25% | [2] 0.5% | [3] 3.45% | [4] -17.5% | [5] 3.95% | [6] -1.05%

Cn1cc(-n2[nH]c(=O)n(-c3ccccc3)c2=O)c(=O)n(C)c1=O
inactive: [1] -50% | [2] 8.2% | [3] -1.1% | [4] -21.3% | [5] 16.1% | [6] 13.3%

O=C(Oc1ccc[nH]c1=O)C1CC1
inactive: [1] 17.9% | [2] 7.45% | [3] 67.2% | [4] 14% | [5] 22.2% | [6] 38%

Cc1cc(=O)[nH]c(/N=C(/N)N(C)C)n1
inactive: [1] 4.15% | [2] -10.8% | [3] 3% | [4] 11.4% | [5] 8.2% | [6] 5.05%

CC1(C)COC(c2ccc(C(C)(C)C)cc2C(O)(c2cc(C(C)(C)C)ccc2C2=NC(C)(C)CO2)c2cc(C(C)(C)C)ccc2C2=NC(C)(C)CO2)=N1
inactive: [1] -8.8% | [2] -4.2% | [3] 7% | [4] -5.5% | [5] 28.6% | [6] -1.1%

OCC1CCCC(n2cnc3c(=S)nc[nH]c32)O1 (configuration not stated)
inactive: [1] -8.4% | [2] -21.8% | [3] -20.2% | [4] -10.7% | [5] -42.2% | [6] 6.4%

O=C(c1ccc(F)cc1)c1c[nH]c(=O)[nH]c1=O
inactive: [1] -0.45% | [2] -18.1% | [3] -7.85% | [4] -6.85% | [5] 2.6% | [6] -33.2%

Cc1nccc2c3ccccc3n(S(=O)(=O)O)c12
inactive: [1] -4.7% | [2] 26.1% | [3] 11.4% | [4] 55% | [5] -5.95% | [6] 9%

CC(C)N(C(=O)c1cccc([N+](=O)[O-])c1)C(C)C
inactive: [1] 14.6% | [2] 11.2% | [3] 7.5% | [4] -30.9% | [5] -4.1% | [6] 15.8%

CCN(CC)CCOC(=O)c1ccc(N=Nc2ccc(O)cc2)cc1
inactive: [1] 7.25% | [2] -0.8% | [3] -17.9% | [4] -6.25% | [5] 1% | [6] -5.7%

Cc1c([O-])[n+]2cccc3ccn(c1=O)c32
inactive: [1] -28.7% | [2] -13.6% | [3] -16.7% | [4] -11.1% | [5] -2.4% | [6] 12.1%

O=[N+]([O-])c1cc(/C=N\NS(=O)(=O)c2ccc(Cl)cc2)c(O)c([N+](=O)[O-])c1
inactive: [1] 26.9% | [2] 7.2% | [3] 3.9% | [4] -1.35% | [5] 8.75% | [6] 8.6%

CCN(CC)CCOC(=O)C1c2ccccc2Oc2ccccc21
inactive: [1] 25.2% | [2] -31.5% | [3] 9.1% | [4] 13.9% | [5] 21.4% | [6] 15.3%

Cc1nc(N)sc1C
inactive: [1] 12.7% | [2] -26.9% | [3] 16.6% | [4] 7.7% | [5] 25.6% | [6] 26.2%

CC1CCC(C(C)C)N(C)CC1 (configuration not stated)
inactive: [1] -17.2% | [2] -22.6% | [3] -6% | [4] 3.75% | [5] -8.15% | [6] -2.2%

OC1CCOc2ccccc21 (configuration not stated)
inactive: [1] -29.8% | [2] 10.1% | [3] -11.1% | [4] 10.2% | [5] -14.8% | [6] -6.3%

COc1ccc(OC)c(NC(=O)Nc2cccc(C(C)=O)c2)c1
inactive: [1] -12.2% | [2] 33.9% | [3] 33% | [4] -55.4% | [5] 35.2% | [6] 22.6%

CCN(CC)c1ccccc1S(=O)(=O)O
inactive: [1] -5.45% | [2] -5.3% | [3] 2.9% | [4] -42.9% | [5] -6.85% | [6] -6.35%

CC(C)OC/N=C(/N)NC#N
inactive: [1] -17.1% | [2] 13.1% | [3] -29.4% | [4] 12.6% | [5] -10.1% | [6] -6.5%

CCOC(=O)C1CC(C)CC1=O (configuration not stated)
inactive: [1] 5.7% | [2] -2.6% | [3] -4.6% | [4] -4.4% | [5] 1.35% | [6] 0.2%

N#CCCNC1CCCCC1
inactive: [1] 2.95% | [2] 4% | [3] 2.5% | [4] -14.3% | [5] 0.85% | [6] -0.25%

CCOC(=O)C(C)C(CCC#N)(C(=O)OCC)C(=O)OCC (configuration not stated)
inactive: [1] -9.9% | [2] -24.1% | [3] -24% | [4] -0.35% | [5] -11.8% | [6] -9.3%

OC1CC2C3CCC(C3)C2C1O (configuration not stated)
inactive: [1] -11.8% | [2] -6.35% | [3] -10.4% | [4] -7.45% | [5] 9.55% | [6] -2.95%

CC(I)CNC1=NCC(=O)N1 (configuration not stated)
inactive: [1] -8.6% | [2] 5.9% | [3] -9.9% | [4] -21.1% | [5] 13.1% | [6] 13%

O=C1C=C2CCC[C@H]3OC(=O)C[C@@]23CC1
inactive: [1] 12.4% | [2] 16.2% | [3] 35.3% | [4] 28.4% | [5] -0.95% | [6] 27.4%

O=S(=O)(SC1=NCCN1)c1ccc2ccccc2c1
inactive: [1] -2.75% | [2] -5.15% | [3] -15.1% | [4] 6.65% | [5] -3% | [6] -41.5%

COCc1ccccc1P(c1ccccc1COC)c1ccccc1COC
inactive: [1] 31% | [2] 18.9% | [3] 42% | [4] 16.2% | [5] 10.5% | [6] 36%

COc1cc2c(cc1C)C(C)(C)CCC2(C)C
inactive: [1] 7.8% | [2] -0.45% | [3] -3.1% | [4] -45.1% | [5] 20.6% | [6] 4.15%

CC(C)=CCCC(C)(OC1OC(COC2OCC(O)C(O)C2O)C(O)C(O)C1O)C1CCC2(C)C1C(O)CC1C3(C)CCC(OC4OC(CO)C(O)C(O)C4OC4OC(CO)C(O)C(O)C4O)C(C)(C)C3CCC12C (configuration not stated)
inactive: [1] -15.8% | [2] -26.1% | [3] -6.05% | [4] 6.6% | [5] 4.55% | [6] 18.4%

CCc1ccc(/C(C#N)=C/c2cccc3ccccc23)cc1
inactive: [1] 2.45% | [2] -11.1% | [3] -0.6% | [4] -1.9% | [5] 4.05% | [6] -5.25%

CCOC(=O)C1(C(=O)OCC)CSC1
inactive: [1] -16.6% | [2] -5.45% | [3] -17.1% | [4] 3.85% | [5] -17.8% | [6] -22.3%

Clc1ccc(CSc2cnnc3c(Br)cccc23)c(Cl)c1
inactive: [1] -5.3% | [2] -11.5% | [3] -10.8% | [4] -39.2% | [5] 1.8% | [6] 0.85%

NC(CSC(=O)c1ccccc1)C(=O)O (configuration not stated)
inactive: [1] -14.2% | [2] -3.45% | [3] -19.8% | [4] -2.55% | [5] -30.2% | [6] -19.9%

COc1cc(/C=C2/C(=O)N(C(=O)c3ccccc3O)N=C2C)ccc1O
inactive: [1] -6.55% | [2] -10.3% | [3] -9.4% | [4] 9.75% | [5] 1.65% | [6] -13.9%
